Values without a mark were called inactive. Activity calls are given as the source filed them. Rule as the data show it: active = IC50 below about 9 µM; inactive = the rest.
What follows are compounds tested on Ba/F3 Cytotoxicity (assay: JAK2V617F project follow-up: kinase, reporter, cytotoxicity – HEL and Ba/F3 cells, late-stage follow-up (AID 2165)). Conditions: JAK2V617F panel: kinase, IRF1 reporter.

Row | SMILES | IC50
1 | Cc1ccc(O)c(NC(=O)COc2ccc(Br)cc2)c1 | 2.43 µM (active)
2 | C=CCNc1ncnc2cc(OC)c(OC)cc12 | > 40 µM
3 | Cc1[nH]c(=O)c(C(=O)C=Cc2ccc(Cl)cc2)c2c1CCCC2 | 2.48 µM (active)
4 | Cc1cc2ncc(-c3ccc(O)c(O)c3)nc2cc1C | 0.36 µM (active)
5 | Cc1[nH]c(=O)c(C(=O)C=Cc2ccc(I)cc2)c2c1CCCC2 | > 40 µM
6 | COc1cc2ncnc(N[C@H](C)c3ccccc3)c2cc1OC | 3.19 µM (active)
7 | N#Cc1ccccc1NC(=O)COc1ccc2c(c1)OCO2 | > 40 µM
8 | C/C(=C\c1ccccc1F)C(=O)c1c(C)cc(C)[nH]c1=O | > 40 µM
9 | COCCOc1cc2ncnc(Nc3cccc(C#Cc4ccc(O)cc4)c3)c2cc1OCCOC | 3.68 µM (active)
10 | Cc1cccc(OCC(=O)Nc2ccc(C)c(C)c2)c1 | > 40 µM
11 | Cc1[nH]c(=O)c(C(=O)/C=C/c2ccccc2)c2c1CCCC2 | 0.89 µM (active)
12 | Cc1cc(C)c(C(=O)/C=C/c2ccccc2F)c(=O)[nH]1 | 0.69 µM (active)
13 | COCCOc1cc2ncnc(Nc3cccc(C#Cc4ccc(-c5ccccc5)cc4)c3)c2cc1OCCOC | > 40 µM
14 | Cc1cc(C)cc(NC(=O)COc2cccc(C)c2)c1 | > 40 µM
15 | Cc1cccc(NC(=O)COc2cccc(C)c2)c1 | > 40 µM
16 | N#C/C(=C\c1ccc(O)c(O)c1)C(=O)NCCCCc1ccccc1 | 0.33 µM (active)
17 | CCOc1cc2ncnc(Nc3cccc(Br)c3)c2cc1OCC | 3.16 µM (active)
18 | CC(C)c1cc(C=C(C#N)C(=O)NCCCc2ccccc2)cc(C(C)C)c1O | 4.29 µM (active)
19 | COc1ccc(Cl)cc1NC(=O)NC(C)c1ccncc1 (stereo not drawn) | > 40 µM

Row | SMILES | IC50
20 | COc1cc2ncnc(NC3CCCCC3)c2cc1OC | > 40 µM
21 | CCC(C)Nc1ncnc2cc(OC)c(OC)cc12 (stereo not drawn) | > 40 µM
22 | COc1cccc(Nc2ncnc3cc(OC)c(OC)cc23)c1 | > 40 µM
23 | COc1cc2ncnc(Nc3cccc(C)c3)c2cc1OC | > 40 µM
24 | Cc1[nH]c(=O)c(C(=O)/C=C/c2ccccc2F)c2c1CCCC2 | 0.43 µM (active)
25 | N#CC(=Cc1ccc(O)c(O)c1)C(=S)NCc1ccccc1 | 1.09 µM (active)
26 | Cc1ccc(O)c(NC(=O)COc2ccccc2Cl)c1 | 0.0217 µM (active)
27 | CCS(=O)(=O)c1ccc(O)c(NC(=O)COc2cccc(C)c2)c1 | > 40 µM
28 | Cc1ccc(O)c(NC(=O)COc2ccc(F)cc2)c1 | 0.0825 µM (active)
29 | Cc1[nH]c(=O)c(C(=O)C=Cc2ccc(C(C)C)cc2)c2c1CCCC2 | 2.74 µM (active)
30 | O=C(COc1ccccc1)Nc1ncccn1 | > 40 µM
31 | Cc1ccc(O)c(NC(=O)COc2cc(C)c(Cl)c(C)c2)c1 | 6.17 µM (active)
32 | N#C/C(=C\c1ccc(O)c(O)c1)C(=O)NCCc1ccccc1 | 0.3 µM (active)
33 | COc1cc2ncnc(Nc3ccc(F)c(F)c3)c2cc1OC | > 40 µM
34 | Cc1ccc(O)c(NC(=O)COc2ccc(C3CCCCC3)cc2)c1 | 3.91 µM (active)
35 | Cc1ccc(O)c(NC(=O)COc2cc(C)ccc2C)c1 | 1.36 µM (active)
36 | CCc1cccc(Nc2ncnc3cc(OCCOC)c(OCCOC)cc23)c1 | > 40 µM
37 | Cc1[nH]c(=O)c(C(=O)C=Cc2ccc(Cl)cc2Cl)c2c1CCCC2 | 1.45 µM (active)
38 | Cc1ccc(O)c(NC(=O)COc2ccc(I)cc2)c1 | 0.0269 µM (active)

— PubChem BioAssay AID2165 (The Scripps Research Institute Molecular Screening Center, 2009)
